# Over roughly 33,000 sequences, “E-score (-0.5 to 0.5)” has its median near -0.032; the highest 2% begin near 0.36. The entries come from a sample that favours the highest values as a whole.
# Molecular target: T1, Sko1 (UniProt Q02100)
# T1 sequence: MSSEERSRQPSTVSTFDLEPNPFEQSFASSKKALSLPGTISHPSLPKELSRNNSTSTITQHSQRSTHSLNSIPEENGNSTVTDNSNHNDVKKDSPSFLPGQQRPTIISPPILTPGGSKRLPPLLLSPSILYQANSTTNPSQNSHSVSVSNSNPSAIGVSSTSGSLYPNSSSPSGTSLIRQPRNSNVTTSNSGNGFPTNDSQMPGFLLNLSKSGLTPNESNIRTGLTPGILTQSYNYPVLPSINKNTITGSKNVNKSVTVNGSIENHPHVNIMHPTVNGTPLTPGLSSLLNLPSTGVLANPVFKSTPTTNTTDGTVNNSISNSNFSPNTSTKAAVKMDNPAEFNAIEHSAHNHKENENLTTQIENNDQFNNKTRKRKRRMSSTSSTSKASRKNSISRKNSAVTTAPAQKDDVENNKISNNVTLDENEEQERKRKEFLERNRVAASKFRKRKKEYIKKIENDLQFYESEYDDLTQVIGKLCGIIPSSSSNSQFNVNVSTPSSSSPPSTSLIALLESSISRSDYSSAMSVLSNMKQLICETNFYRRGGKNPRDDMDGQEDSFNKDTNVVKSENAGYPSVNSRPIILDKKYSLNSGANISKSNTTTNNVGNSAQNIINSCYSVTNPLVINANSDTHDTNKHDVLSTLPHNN
# Assay: PBM E-score (8-mer binding enrichment) (E-score (-0.5 to 0.5)); higher = stronger / more preferred TF binding
# Conditions: protein concentration: 200 nM; construct: GST-full length
# Experimental: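 Universal 'all 10-mer' protein binding microarrays (Agilent AMADID 015681) probed with GST-tagged S. cerevisiae TFs (full-length or DBD) made by in vitro transcription/translation (PURExpress), about 100-200 nM. Bound TF was detected with fluorescent anti-GST. Each ungapped 8-mer (which stands for itself and its reverse complement) is scored by the PBM enrichment score (E-score), a modified Wilcoxon-Mann-Whitney statistic from -0.5 to +0.5, computed with the Universal PBM Analysis Suite. Scale: above 0.35 generally sequence-specific binding.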
row,Sequence,PBM E-score
1,CAGTGACA,0.0692
2,CGCATACC,0.0198
3,AACGCACG,0.31
4,AATTAGGT,0.26
5,AGGTATTC,0.0465
6,CGCGTAAG,0.352
7,CATTTGCG,0.179
8,ATACGTCG,0.422
9,AGAGGGCT,-0.406
10,CCGGCCGG,-0.373
11,CTGTGCGC,-0.113
12,ACGTGGCG,0.368
13,TCGTGAAA,0.0383
14,GAAGTATC,0.0123
15,AAGAGCAT,0.0596
16,CGATCCGC,-0.0715
17,ATACGAAC,0.256
18,TAACGCCA,0.144
19,AGCACGAA,0.169
20,GGCGTAAC,0.0903
21,ACACATAA,0.262
22,CAAACCAG,-0.071
23,AGCGCGAA,0.13
24,CGTCATAC,0.486
25,AGCTCTTA,0.0315

row,Sequence,PBM E-score
1,GCAGTCAA,-0.262
2,ACGTAGGG,0.425
3,ATAATTTA,0.222
4,TAGAGCGA,-0.114
5,GTCGTATA,0.269
6,ACATGGTA,0.00395
7,ATCGGCCC,-0.133
8,AAGGTTAA,0.06
9,GCTACGGA,-0.0597
10,AGGTCACC,-0.128
11,AACATACG,0.387
12,CCTACGCC,-0.0487
13,AATTCAAA,0.193
14,AATACGTA,0.482
15,AGTCGGAA,-0.0901
16,CGTACGCA,0.332
17,CGGGCTCC,-0.343
18,TCGTCAGA,0.307
19,CGTAACAA,0.344
20,ACTCGTAA,0.345
21,CGCAGTAC,0.118
22,ATCATAGA,0.205
23,ATTACGTG,0.487
24,CCGTCTGC,-0.109
25,TGATAGAA,0.0834

row,Sequence,PBM E-score
1,AATTGCGA,0.0547
2,ACGTAGCC,0.388
3,CCGTCAAC,-0.0749
4,TATGAGCA,0.00789
5,ACGTGGTA,0.391
6,CATACGGA,-0.00572
7,AACCCAGC,-0.247
8,CGTCACTC,0.418
9,GTGACGAA,0.446
10,AGAATGAC,0.377
11,CCGATTAC,0.0359
12,AGGCGTAC,0.105
13,ACGTACGT,0.473
14,CCCGGGTC,-0.204
15,AATGGGAC,-0.215
16,ATGTCGTC,0.365
17,CCTATAGG,-0.205
18,CTATGTCA,0.338
19,AAGTTCCA,-0.0591
20,AGTCGTAT,0.0845
21,CGTGTGGC,0.152
22,CGTTCTAA,0.131
23,ATAGTTAC,0.212
24,CTTAGGTC,0.0974
25,AATACGCA,0.407

row,Sequence,PBM E-score
1,AAACGTGG,0.213
2,GGACGACA,0.0412
3,GGTGACCA,-0.137
4,CTCACGAA,0.138
5,ACATCCGG,-0.227
6,ATTACATG,0.324
7,AAGCACGG,-0.00706
8,TGTCGTAA,0.412
9,GCCTACAA,-0.169
10,CCTGACGC,0.0655
11,AGACGCCA,0.0116
12,AGTCAGTC,-0.02
13,GTCAACCA,0.0809
14,AGCCCCCC,-0.355
15,ATGCGTAA,0.437
16,AACTGGTC,-0.112
17,AGGTTTTG,-0.0965
18,CCTACAGG,-0.365
19,AGTACGCG,0.236
20,CCTCACGC,0.0875
21,CTCGTCAC,0.38
22,GCAAGTCA,0.00337
23,CTGCACTC,-0.16
24,CACGCGTA,0.311
25,AGCGTAAG,0.0565

row,Sequence,PBM E-score
1,ACGGTCGG,-0.28
2,ACCAACTG,-0.0438
3,AAAGACGG,-0.111
4,TCACAACA,0.251
5,ACGTCACA,0.481
6,ACATTACG,0.425
7,AGTTAGCG,0.113
8,AGGACATC,-0.0352
9,AGACGTTA,0.283
10,ACGTGACA,0.394
11,GCCACGCA,0.0845
12,GATTGGTA,-0.054
13,AGCCAATG,-0.049
14,ATAGGTCG,-0.195
15,GGCGCACC,-0.36
16,ACCTGGCG,-0.109
17,CAACAACC,-0.0035
18,ATAGAAAG,-0.115
19,GATTACGA,0.418
20,ATGAAATG,-0.059
21,ACGTATAC,0.463
22,CATCTTAC,0.228
23,CGTCACAA,0.388
24,TACGTCGA,0.422
25,GACGTAGA,0.42

row,Sequence,PBM E-score
1,CCGACGTC,0.309
2,ATTACATA,0.386
3,ACATGACA,0.217
4,CTACGGAG,-0.193
5,GCGTATAA,0.271
6,ATGACGAC,0.466
7,ATTCGTCC,0.119
8,ACCCGTCG,-0.238
9,AATTACTA,0.195
10,ACCACGCC,-0.125
11,GACGTCTC,0.384
12,GTAATATA,0.374
13,CGACGTAC,0.412
14,ATGCGTCA,0.467
15,AACACGGC,-0.255
16,CAAACGTC,0.329
17,GCTGGAAC,-0.188
18,ACTTGAAA,0.0359
19,GGTTGCCA,-0.215
20,CGACGTCC,0.169
21,GTCTATGA,0.238
22,CGGCGTGA,-0.0945
23,CGAGCAAG,-0.129
24,ATATTTCG,0.235
25,GATGACCA,0.0721

row,Sequence,PBM E-score
1,CTGGCGTA,0.138
2,ATGACAAA,0.154
3,ACGACGAT,0.127
4,ACGTATGA,0.473
5,CCGGTGGA,-0.297
6,CACGTTGA,0.25
7,TACGCGTA,0.387
8,GTTTAAGA,-0.0752
9,ACGTGTAG,0.367
10,CAATGACG,0.486
11,GACTGGCC,-0.338
12,ACTTTACA,0.158
13,ACTCGTCC,0.0764
14,GCTAAGCC,-0.23
15,CACTAGAA,0.023
16,ATACGGAA,0.141
17,CCGTGTAA,-0.0449
18,CCGTATCC,-0.133
19,CATCGTCG,-0.16
20,CCAAGCGC,-0.147
21,GGGTTGCA,-0.00077
22,TGGTGCAA,-0.0842
23,AGCTAACA,-0.0839
24,TACGCAAA,0.415
25,CTTAATGC,0.0192

row,Sequence,PBM E-score
1,CGCATACA,0.0477
2,CCTGTTCG,-0.0292
3,CAGCTCAG,-0.0505
4,GTGATGCA,0.249
5,ACTTCGGC,-0.00736
6,ACGCCCTC,-0.134
7,GACGTCCA,0.331
8,ACGCTCAA,0.0466
9,AGGGTACT,-0.236
10,ATGTGACC,-0.0234
11,ACGTCGGC,0.348
12,CTGCGTTA,0.0283
13,CTACGTAA,0.489
14,TCGTCTCA,-0.0858
15,GTAATGAC,0.399
16,CGTAACTA,0.381
17,CTTGTGCA,-0.154
18,ATGTTCTA,0.0474
19,CACTGCAG,-0.064
20,TTCATAAA,0.0982
21,CATGCGTA,0.38
22,ATACGAAT,0.286
23,GGGCGTAA,-0.0261
24,CGCAGCTC,-0.0758
25,CGATGACC,0.0462

row,Sequence,PBM E-score
1,GCGTGTTA,0.114
2,AAATATTA,0.295
3,CAAAGGGC,-0.252
4,CCGTCTTC,-0.306
5,ATAAAACC,-0.0531
6,CAAACCAA,-0.0239
7,ACGTCTGA,0.339
8,CCGTTTTA,-0.00533
9,TACGTCAA,0.479
10,AATGTCGA,0.217
11,GGATGCAC,-0.16
12,CGTAAGAC,0.4
13,ACGTCGAC,0.385
14,GCCGTCAC,0.166
15,TCGTCAAA,0.281
16,AGGTTGCA,0.0863
17,CTCATTAA,0.0254
18,CATGACGA,0.463
19,GCGTCACA,0.406
20,AAACGTAG,0.393
21,CATTACGA,0.398
22,ACGCCTGA,0.15
23,CTTACGTA,0.489
24,ATCCATGG,-0.237
